Source: PubChem BioAssay
Pf growth 96h = inhibits malaria parasite growth, 96 h; P. falciparum luciferase reporter growth, 96 h; Potency, µM (doses to about 28.7 µM), without a hit: at the highest dose activity change, negative = inhibition, usual class: inhibitors; 6.9% of 320,000 active; AID 504834; also: potency is read from the fitted curve at half-maximal effect; % is scaled to controls: 0 for no effect and ±100 for the full control effect
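Two-generation exposure (96 h) targets delayed-death phenotype. Reporter parasites carrying integrated firefly luciferase, in red cells at 2% hematocrit and 0.05% parasitemia final, kept at 37 C, 5% CO2; luminescence loss indicates inhibition.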
Shiga inhibitor = inhibitors of Shiga toxin in Vero cells; 9.2% of 290,000 active; inhibition, % at 38.7 µM; Vero cells, Shiga toxin protein synthesis inhibition reporter; in the data active = inhibition mostly above about 28%, no sharp cut-off; inactive = mostly below about 43%; also: 0% is about no effect
Pf growth 48h = inhibits P. falciparum growth in the first generation, 48 h. P. falciparum luciferase growth in erythrocytes, 48 h. Potency, µM (series often up to 28.7 µM), without a hit: at the top dose activity change, negative = inhibition, actives largely listed as inhibitors. 5.9% of 310,000 active; also: potency is read from the fitted curve at half-maximal effect; % is scaled to controls: 0 for no effect and ±100 for the full control effect
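Cell-based growth assay: transgenic P. falciparum expressing firefly luciferase, cultured in red cells within RPMI 1640 containing 0.5% w/v Albumax, 24 mM bicarbonate and gentamycin. A drop in luciferase activity indicates inhibition.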
NS1 inh = influenza NS1 inhibition. Potency, µM (titrated, usually from 46.1 µM), for inactives: at the top dose activity, positive = more growth. 0.4% of 270,000 active. AID 2326; calls by dose curve; also: potency is read from the fitted curve at half-maximal effect; actives are rising curves; nearly all actives have a fitted effect of over 50% in size
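Read-out: OD600 growth recovery of NS1-expressing budding yeast. Cells grown overnight at 30C in -URA glucose medium, washed, resuspended and diluted 1:100 in 2% galactose assay medium, pH 6.0. Same strain lacking NS1 served as positive control.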
Sm TGR inh = inhibitors of Schistosoma mansoni thioredoxin glutathione reductase | AID 485364 | purified TGR, DTNB reduction, TNB absorbance 405 nm | 3% of 360,000 active | Potency, µM (highest dose often 114 µM), for the others: at the top dose activity change, negative = inhibition, hits mostly inhibitors; also: potency is read from the fitted curve at half-maximal effect; % is scaled to controls: 0 for no effect and ±100 for the full control effect; nearly all actives have a fitted effect of over 60% in size
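First, TGR (20 nM dispensed) and NADPH were mixed with compound. Second, a 15 min room-temperature incubation followed. Third, further NADPH and then DTNB were added to start the reaction. Finally, TNB absorbance was monitored kinetically.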
Cycloheximide cs = counter-screen hit for Shiga toxin inhibitors, cycloheximide; 12% of 300,000 active; cell reporter, cycloheximide protein synthesis inhibition counterscreen; AID 2314; max response, %; in the data active = max response mostly above about 13%, no sharp cut-off; inactive = mostly below about 14%; also: read at 38.3 µM for the half of the compounds with a filed dose; 0% is about no effect
An asterisk follows results filed as active; ? = inconclusive; nt = no result shown; [ ] = remark or other dose. Hits are enriched below; roughly 21% of the tested compounds scored in any of these assays. Unless noted, calls follow the shape of the dose curve; as a rule, active = well fitted curve in the direction sought with a large enough effect; inconclusive = small, poorly fitted or top-dose-only effect, or another doubt; inactive = no such curve, though single readings can be large; an effect the other way counts as inactive or inconclusive.

SMILES	Pf growth 96h	Shiga inhibitor	Pf growth 48h	NS1 inh	Sm TGR inh	Cycloheximide cs
CN1/C(=C/C(=O)CSc2ccccc2C(=O)O)C(C)(C)c2ccccc21	44%	-2	-5%	10%	?	-2
O=C(O)c1ccccc1C(=O)Nc1nc(-c2ccc3ccccc3c2)cs1	7%	66*	39%	?	-19%	36*
CC(=O)N(C1=C(N2CCOCC2)C(=O)c2ccccc2C1=O)c1ccc(C(=O)O)cc1	0.41µM*	-11	1µM*	0%	2.8µM*	-5
CNC(=O)/C(=N\O)c1ccccc1	9.3µM*	45*	46%	-8%	1%	15
O=C1NC(=O)N(CCc2ccc(F)cc2)C(=O)/C1=C/c1cccs1	19%	43	16%	nt	?	7
CN(Cc1ccc(F)cc1)Cc1nc(-c2cnccn2)no1	8%	37	4%	2%	-11%	6
Cc1ccc(S(=O)(=O)c2nnn3c2nc(NC(C)C)c2cc(Cl)ccc23)cc1C	nt	nt	nt	nt	5%	nt
CSc1nc(Oc2ccc3ccccc3c2)c2ccccc2n1	?	21	10µM*	22%	-2%	3
Cc1ccc(C(=O)n2ncn(C)c2=S)cc1	11%	10	0%	0%	18µM*	-4
C#CC1(NC(=O)NC(C)C)CCCCC1	27%	-4	7%	7%	nt	3
O=C1NC(=O)N(Cc2ccc(F)cc2)C(=O)/C1=C\c1ccc([N+](=O)[O-])s1	4%	19	-1%	-7%	2.2µM*	-3
Cn1c2ccccc2c2nnc(SCCN3CCOCC3)nc21	-57%	30	33%	2%	-10%	16*
O=C(Nc1nc(-c2ccc3ccccc3c2)cs1)c1ccc(N2C(=O)CCC2=O)cc1	-19%	-7	-7%	17%	-2%	-3
Cc1cc(C)c(S(=O)(=O)N(C)c2ccccc2)c(C)c1	?	-3	-28%	nt	0%	10
N=c1ccn(Cc2ccc([N+](=O)[O-])cc2)cc1	?	29	4.1µM*	2%	24%	1
Cc1cccc(NC(=O)c2ccc(NC(C)c3ccccc3)c([N+](=O)[O-])c2)n1 (stereo not given)	-2%	19	9.3µM*	3%	12%	16
O=C(CSc1c2c(nc3ccc(Cl)cc13)CCCC2)NCCCN1CCOCC1	?	-15	?	nt	-35%	-3
CN1/C(=C\C(=O)CSc2cccc[n+]2[O-])C(C)(C)c2ccccc21	3.3µM*	-14	-24%	nt	2%	1
COc1ccccc1N1CCN(CC(=O)Nc2ccc(S(=O)(=O)N3CCCCCC3)cc2)CC1	?	nt	?	nt	-2%	nt
CN(Cc1cccc(C(F)(F)F)c1)Cc1nc(-c2cnccn2)no1	7.4µM*	21	19%	0%	7%	10
O=C(O)c1cccc(NC(=O)c2ccccc2)c1	nt	nt	nt	16%	nt	nt
Cn1c(SCc2nnc(-c3ccccc3)o2)nc2ccccc21	-10%	-5	-10%	nt	7%	20
CC(=O)N(C)C1=C(N2CCOCC2)C(=O)c2ccccc2C1=O	0.29µM*	-5	2.1µM*	8%	16%	-1
CCOC(=O)C(=CNc1nc(-c2ccccc2)c(C(=O)Nc2ccc(-c3ccccc3)cc2)s1)C(=O)OCC	15µM*	6	?	9%	-2%	-8
CCSc1ccc(C(=O)Nc2cccc(C)n2)cc1[N+](=O)[O-]	2%	23*	64%	2%	4%	10.0*
SMILES	Pf growth 96h	Shiga inhibitor	Pf growth 48h	NS1 inh	Sm TGR inh	Cycloheximide cs
CC1Sc2n(c3ccccc3[n+]2C)N=C1c1ccccc1 (stereo not given)	-102%	-14	0.93µM*	0%	-1%	-8
Cc1ccc(C(=O)Nc2cccc(C(=O)O)c2)cc1	2%	71*	nt	0%	0%	42*
O=C(O)/C=C\C(=O)Nc1cccc(NC(=O)c2ccccc2)c1	13%	52	17%	7%	nt	22*
CCOC(=O)C(=CNc1nc(-c2ccc3ccccc3c2)cs1)C(=O)OCC	74%	38*	79%	-3%	-19%	27*
O=C(COC(=O)c1cccc(NS(=O)(=O)c2ccc(F)c(F)c2)c1)NC(=O)NC1CCCC1	44%	-11	18%	3%	-12%	-3
Cc1ccc(C(=O)COC(=O)c2cc(-c3ccc(Cl)cc3)nc3ccccc23)cc1	nt	nt	nt	nt	0%	nt
CCOC(=O)c1ccc(NS(=O)(=O)c2cc3c(cc2C)n(C)c(=O)c(=O)n3C)cc1	nt	nt	nt	nt	4%	nt
O=C(CCCCCNC(=O)N1CCn2c1nc1ccccc12)N[C@H](Cc1ccccc1)C(=O)O	?	-11	-3%	-6%	4%	-3
Cc1ccc2cccc(NC(=O)COc3ccccc3Cl)c2n1	nt	nt	nt	nt	10%	nt
Cc1ccc(NC(=O)/C(C#N)=C/c2ccccc2Cl)cc1C	nt	nt	nt	nt	-7%	nt
COc1cc(OC)c(OC)cc1/C=C1/C(=O)NC(=O)N(Cc2ccccc2)C1=O	0%	-8	2%	5%	?	-2
CCSc1ccc(C(=O)Nc2ccc(Br)cn2)cc1[N+](=O)[O-]	-13%	20	20%	nt	2%	7
Cn1c2ccccc2c2nnc(SCc3nnc(-c4ccccc4)o3)nc21	4.1µM*	-14	9%	1%	-1%[57.1 µM]	-3
O=[N+]([O-])c1ccc(CN2CCSCC2)cc1	121%	-8	?	nt	-5%	-3
COc1ccc(CN2C(=O)NC(=O)/C(=C\c3cc(OC)c(OC)c(OC)c3)C2=O)cc1	-3%	17	3%	nt	13µM*	-4
Cn1c(Cc2ccccc2)[n+](C)c2ccccc21	?	-15	?	nt	-2%	-3
Cc1nnc(SC(C)C(=O)Nc2ncc(Cl)cc2Cl)n1Cc1ccccc1 (stereo not given)	2.1µM*	-13	?	9%	-1%	-7
COc1ccc(CN2C(=O)NC(=O)/C(=C\c3ccco3)C2=O)cc1	21%	21	?	nt	?	1
O=C(O)c1cccc(NC(=O)c2cc(NC(=O)c3ccccc3)cc(NC(=O)c3ccccc3)c2)c1	8.3µM*	-11	40%	30%	-1%	-5
COc1ccc(CN2C(=O)NC(=O)/C(=C/c3ccc([N+](=O)[O-])s3)C2=O)cc1	17%	-5	56%	-1%	1.1µM*	-1
O=C(NCc1ccccc1)C(=O)Nc1cccc(C(=O)O)c1	288%	158*	236%	5%	21%	61*
COC(=O)c1scc(C#N)c1N/N=C(\C#N)S(=O)(=O)c1ccc(Cl)cc1	-24%	4	3%	0%	32µM*	-2
CCn1nnnc1NCc1ccc(OCc2c(F)cccc2Cl)c(OC)c1	-26%	20	?	0%	-1%	12
CN1/C(=C\C(=O)C[n+]2cccc(Br)c2)C(C)(C)c2ccccc21	15µM*	10	2.3µM*	0%	-8%	1
Cc1cccc(OCCNS(=O)(=O)c2ccc(Cl)cc2)c1	-16%	nt	-9%	nt	-4%	nt
O=C(NCCc1ccccc1)/C(=N\O)c1ccccc1	23%	52*	84%	3%	-3%	45*
